# In PubChem BioAssay (Tox21):
# Values without a mark were called inactive. Inconclusive results are not listed. Entries that show only a call come without a potency. Active and inactive are the calls of the source. Unless noted, the call rests on the fitted dose curve.
# Assays:
# [1] = Nuclear factor erythroid 2-related factor 2/antioxidant responsive element (Nrf2/ARE) small molecule agonists: qHTS cell viability counter screen in human keratinocytes (AID 1919968; active means well fitted curve in the direction sought with a large enough effect in the repeat runs; an effect the other way counts as inactive or inconclusive; further: nearly all actives have a fitted effect of over 55% in size)
# Outline: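 Measured as CellTiter-Fluor fluorescence, this readout tracks cytotoxicity in the same wells as the ARE-luciferase screen. HaCaT reporter cells (1,500/well) received compounds after a 5 h pre-incubation and were exposed for 23 h.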
# [2] = Nuclear factor erythroid 2-related factor 2/antioxidant responsive element (Nrf2/ARE) small molecule agonists: luciferase reporter gene qHTS assay in human keratinocytes (AID 1919969); further: nearly all actives have a fitted effect of over 35% in size; further: potency means the concentration at half of the fitted maximal effect
# [3] = molecular target: Gonadotropin-releasing hormone receptor (Homo sapiens) (UniProt P30968); experiment: Human gonadotropin-releasing hormone receptor (GnRHR) small molecule agonists, calcium flux assay in GnRHR-HEK293 cells (AID 1920063); further: nearly all actives have a fitted effect of over 35% in size
# Sequence of Gonadotropin-releasing hormone receptor (Homo sapiens) (P30968 whole entry, looked up): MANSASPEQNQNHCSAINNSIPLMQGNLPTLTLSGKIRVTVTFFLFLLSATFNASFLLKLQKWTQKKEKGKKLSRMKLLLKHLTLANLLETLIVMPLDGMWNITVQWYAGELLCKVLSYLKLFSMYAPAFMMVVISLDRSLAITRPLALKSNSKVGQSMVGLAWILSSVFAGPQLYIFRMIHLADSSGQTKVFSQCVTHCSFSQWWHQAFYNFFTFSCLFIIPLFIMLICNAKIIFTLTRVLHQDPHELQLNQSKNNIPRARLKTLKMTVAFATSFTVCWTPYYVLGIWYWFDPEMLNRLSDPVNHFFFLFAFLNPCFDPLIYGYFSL
# Outline: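 Fluorescence kinetics (480 nm excitation, 540 nm emission; 3 min, 1 s steps) report calcium mobilisation in human GnRHR-HEK293 cells in agonist mode. Dye incubation: 1 h, 37 C.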
# [4] = p53 small molecule agonists, cell-based qHTS assay with human liver microsomes (AID 1963577);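 further: p53 response element beta-lactamase reporter cells with liver microsomes plus NADPH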
# Outline: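 In this qHTS, p53 response-element beta-lactamase cells receive test compound together with a microsome/NADPH activating system (0.5 mg/mL final each) and are incubated 16 h at 37 C before LiveBLAzer fluorescence detection.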
# [5] = p53 small molecule agonists, cell-based qHTS assay with rat liver microsomes (AID 1963578)
# Outline: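 Agonist mode in p53RE-bla reporter cells, with compounds co-incubated 16 h at 37 C alongside 0.5 mg/mL rat liver microsomes and 0.5 mg/mL NADPH (final), followed by a 2 h LiveBLAzer detection step.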
# [6] = p53 small molecule agonists, cell-based qHTS assay with human liver microsomes: qHTS cell viability counter screen (AID 1963579); further: nearly all actives have a fitted effect of over 45% in size; further: potency means the concentration at half of the fitted maximal effect
# Outline: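 Metabolically activated exposure: compounds, human liver microsomes and NADPH (0.5 mg/mL final apiece) were added to p53RE-bla cells seeded 5 h earlier, left 16 h at 37 C, and then assessed for viability by CellTiter-Glo luminescence.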
# [7] = p53 small molecule agonists, cell-based qHTS assay with rat liver microsomes: qHTS cell viability counter screen (AID 1963580); further: nearly all actives have a fitted effect of over 45% in size
# Outline: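 HCT-116 p53RE-bla, 4,000 cells/well, 5 h pre-incubation; cpd + rat liver microsomes 0.5 mg/mL + NADPH 0.5 mg/mL (final); 16 h, 37 C; CellTiter-Glo, 30 min RT; luminescence.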
# [8] = p53 small molecule agonists, cell-based qHTS assay: qHTS cell viability counter screen (AID 1963581); further: nearly all actives have a fitted effect of over 45% in size
# Outline: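 In the same plates used for the p53 bla reporter, HCT-116 cells given compounds for 16 h at 37 C received CellTiter-Glo; luminescence was recorded 30 min later at room temperature.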
# [9] = p53 small molecule agonists, cell-based qHTS assay (AID 1963582; active means well fitted activation curve with a large enough effect in the signal ratio in the repeat runs, not every such curve was filed as active; the % refers to the signal ratio; further: potency means the concentration at half of the fitted maximal effect)
# Outline: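 Compounds are pin-transferred in DMSO onto p53RE-bla cells and incubated 16 h at 37 C. The B/G FRET beta-lactamase substrate is then applied for 2 h at RT and fluorescence recorded.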
# [10] = molecular target: 5-hydroxytryptamine receptor 2A (Homo sapiens) (UniProt P28223); experiment: 5-hydroxytryptamine receptor 2A (HTR2A) small molecule agonists, cell-based qHTS assay (AID 1963587); further: nearly all actives have a fitted effect of over 30% in size
# Sequence of 5-hydroxytryptamine receptor 2A (Homo sapiens) (P28223 whole entry, looked up): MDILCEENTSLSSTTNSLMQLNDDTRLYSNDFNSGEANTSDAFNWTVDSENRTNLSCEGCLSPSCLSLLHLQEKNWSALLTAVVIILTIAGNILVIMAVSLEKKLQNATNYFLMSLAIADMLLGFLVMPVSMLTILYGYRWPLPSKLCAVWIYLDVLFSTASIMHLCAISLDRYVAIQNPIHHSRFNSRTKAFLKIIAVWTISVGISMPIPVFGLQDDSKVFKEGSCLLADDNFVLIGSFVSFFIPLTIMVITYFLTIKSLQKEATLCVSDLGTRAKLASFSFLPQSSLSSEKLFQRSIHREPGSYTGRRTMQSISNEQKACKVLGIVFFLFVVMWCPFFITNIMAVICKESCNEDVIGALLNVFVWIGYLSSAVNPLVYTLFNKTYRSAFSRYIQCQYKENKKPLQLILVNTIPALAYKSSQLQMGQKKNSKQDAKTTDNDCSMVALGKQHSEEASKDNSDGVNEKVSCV
# Outline: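 Kinetic calcium-flux fluorescence (2 min, 1 sec intervals) after compound addition in agonist mode. HTR2A-CHO cells were cultured 18 h, then dye-loaded 1 h at 37 C.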
# [11] = molecular target: Muscarinic acetylcholine receptor M1 (Homo sapiens) (UniProt P11229); experiment: Cholinergic receptor muscarinic 1 (CHRM1) small molecule antagonists, cell-based qHTS assay (AID 1963588); further: nearly all actives have a fitted effect of over 40% in size
# Sequence of Muscarinic acetylcholine receptor M1 (Homo sapiens) (P11229 whole entry, looked up): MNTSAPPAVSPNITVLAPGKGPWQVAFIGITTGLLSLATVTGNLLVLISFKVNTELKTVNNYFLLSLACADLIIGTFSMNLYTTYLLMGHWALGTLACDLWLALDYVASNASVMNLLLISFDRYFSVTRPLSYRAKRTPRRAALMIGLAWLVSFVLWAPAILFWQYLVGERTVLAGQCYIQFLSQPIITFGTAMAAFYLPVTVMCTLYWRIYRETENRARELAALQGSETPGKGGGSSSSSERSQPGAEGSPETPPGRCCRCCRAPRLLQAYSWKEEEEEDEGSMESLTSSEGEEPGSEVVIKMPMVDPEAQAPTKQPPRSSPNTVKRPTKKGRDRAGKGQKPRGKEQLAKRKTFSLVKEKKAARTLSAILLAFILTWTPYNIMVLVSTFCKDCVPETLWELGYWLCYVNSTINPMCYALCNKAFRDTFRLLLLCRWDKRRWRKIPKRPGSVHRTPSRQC
# Outline: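 CHRM1-CHO calcium-flux assay, antagonist mode. Cells were seeded 18 h, dye-loaded 1 h at 37 C and given compound for 5 min at RT, then acetylcholine was added at 50nM. FDSS fluorescence was read 3 min; 15 concentrations, three runs.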
# [12] = molecular target: Muscarinic acetylcholine receptor M1 (Homo sapiens) (UniProt P11229); experiment: Cholinergic receptor muscarinic 1 (CHRM1) small molecule agonists, cell-based qHTS assay (AID 1963589); further: nearly all actives have a fitted effect of over 35% in size
# Outline: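 Each compound was tested at 15 concentrations across three independent runs on dye-loaded CHO cells stably expressing human CHRM1, reading intracellular calcium fluorescence kinetically at 1 sec intervals.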
# [13] = cAMP Responsive Elements (CRE) small molecule agonists, cell-based qHTS assay (AID 1963590)
# Outline: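 Cell line: CRE-bla HEK 293T; medium DMEM/10% dialyzed FBS/0.1 mM NEAA/1 mM pyruvate/25 mM HEPES; 3 h compound exposure; beta-lactamase FRET readout after 2 h substrate loading at RT.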
# [14] = cAMP Responsive Elements (CRE) small molecule antagonists, cell-based qHTS assay (AID 1963591; active means well fitted inhibition curve with a large enough effect in the signal ratio in the repeat runs, not every such curve was filed as active; the % refers to the signal ratio)
# Outline: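 Inhibition of NKH477-driven (0.25 uM final) CRE-beta-lactamase signal in HEK293T cells, 3 h compound exposure at 37 °C, detected by FRET substrate fluorescence.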
# [15] = molecular target: Beta-2 adrenergic receptor (Homo sapiens) (UniProt P07550); experiment: Adrenergic beta2 receptor (ADRB2) small molecule antagonists, cell-based qHTS assay (AID 1963592); further: series mostly up to about 92 µM; nearly all actives have a fitted effect of over 50% in size
# Sequence of Beta-2 adrenergic receptor (Homo sapiens) (P07550 whole entry, looked up): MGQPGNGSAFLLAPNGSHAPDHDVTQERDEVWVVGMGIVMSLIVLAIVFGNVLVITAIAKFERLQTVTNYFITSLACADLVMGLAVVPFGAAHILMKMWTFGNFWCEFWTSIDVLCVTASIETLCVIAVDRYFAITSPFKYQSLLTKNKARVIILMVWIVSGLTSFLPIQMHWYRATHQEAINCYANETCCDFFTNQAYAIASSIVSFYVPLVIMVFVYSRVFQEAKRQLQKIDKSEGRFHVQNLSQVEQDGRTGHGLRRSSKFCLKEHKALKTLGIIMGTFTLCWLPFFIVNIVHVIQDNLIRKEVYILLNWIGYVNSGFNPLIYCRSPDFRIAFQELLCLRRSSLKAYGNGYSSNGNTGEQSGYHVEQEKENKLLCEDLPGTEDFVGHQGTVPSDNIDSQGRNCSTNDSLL
# Outline: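 Cells (CHO, stable ADRB2 overexpression) incubated 18-20hr at 37C; compounds added from DMSO; agonist mix (1nM isoproterenol, 100uM IBMX, 25uM Ro-20-1724) added; 0.5hr RT; d2-cAMP and anti-cAMP-cryptate added; 1hr RT; 665/615 nm read.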
# [16] = molecular target: D(2) dopamine receptor (Homo sapiens) (UniProt P14416); experiment: Dopamine D2 receptor (DRD2) small molecule agonists, cell-based qHTS assay (AID 1963594); further: nearly all actives have a fitted effect of over 35% in size
# Sequence of D(2) dopamine receptor (Homo sapiens) (P14416 whole entry, looked up): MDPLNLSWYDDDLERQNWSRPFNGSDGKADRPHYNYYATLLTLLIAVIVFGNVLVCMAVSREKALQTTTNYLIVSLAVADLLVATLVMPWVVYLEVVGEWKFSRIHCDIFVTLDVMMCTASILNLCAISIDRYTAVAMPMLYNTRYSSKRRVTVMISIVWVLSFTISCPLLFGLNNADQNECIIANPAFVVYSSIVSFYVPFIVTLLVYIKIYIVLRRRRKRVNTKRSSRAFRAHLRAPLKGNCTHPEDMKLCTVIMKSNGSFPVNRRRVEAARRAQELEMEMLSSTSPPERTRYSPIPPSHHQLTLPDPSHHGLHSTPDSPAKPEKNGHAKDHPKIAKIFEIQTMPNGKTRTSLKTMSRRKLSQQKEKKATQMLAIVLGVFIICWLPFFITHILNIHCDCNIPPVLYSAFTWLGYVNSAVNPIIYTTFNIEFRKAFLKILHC
# Outline: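 cAMP accumulation in DRD2-HEK293 cells measured by HTRF after 1 h detection; compounds added 10 min before NKH477 (200nM […]) forskolin-analogue stimulation, 30 min at room temperature, with Ro20-1724 present at 0.1 mM final.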
# [17] = molecular target: D(2) dopamine receptor (Homo sapiens) (UniProt P14416); experiment: Dopamine D2 receptor (DRD2) small molecule antagonists, cell-based qHTS assay (AID 1963595; active means well fitted inhibition curve with a large enough effect in the signal ratio in the repeat runs, with a control signal flat; the % refers to the signal ratio; further: potency means the concentration at half of the fitted maximal effect)
# Outline: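 In this cell-based antagonist screen, compounds act for 10 min at room temperature before a 30 min challenge with 12 nM quinpirole and 200 nM NKH477. cAMP is quantified by HTRF competition in DRD2-HEK293 cells containing 0.1 mM Ro20-1724.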
# [18] = molecular target: KiSS-1 receptor (Homo sapiens) (UniProt Q969F8); experiment: Human kisspeptin (KISS1R) small molecule agonists, calcium flux assay in KISS1R-HEK293 cells (AID 1920064; active means well fitted curve in the direction sought with a large enough effect in the repeat runs; an effect the other way counts as inactive or inconclusive)
# Sequence of KiSS-1 receptor (Homo sapiens) (Q969F8 whole entry, looked up): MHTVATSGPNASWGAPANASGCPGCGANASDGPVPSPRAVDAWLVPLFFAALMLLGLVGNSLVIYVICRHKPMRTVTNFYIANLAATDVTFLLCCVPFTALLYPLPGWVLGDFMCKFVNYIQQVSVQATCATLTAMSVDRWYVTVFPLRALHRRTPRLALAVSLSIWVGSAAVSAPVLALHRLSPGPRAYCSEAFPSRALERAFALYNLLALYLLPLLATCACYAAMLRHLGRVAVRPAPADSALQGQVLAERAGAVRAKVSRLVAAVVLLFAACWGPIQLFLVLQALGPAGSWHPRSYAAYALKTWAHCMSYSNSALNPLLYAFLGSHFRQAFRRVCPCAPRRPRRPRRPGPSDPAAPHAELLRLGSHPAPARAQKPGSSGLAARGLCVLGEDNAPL
# Outline: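 Measures KISS1R agonism through calcium-sensitive dye fluorescence in stably transfected HEK293 cells, read for 3 min after pin-tool compound delivery; 15-point titrations in triplicate.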
# [19] = G protein-coupled receptor (GPCR) small molecule agonists, calcium flux assay: HEK293 wild type cell line counter screen (AID 1920065)
# Outline: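 Readout: fluorescence at 480 nm excitation/540 nm emission, sampled at 1 s intervals for 3 min. Cells had been cultured 18 h, then dye-loaded 1 h at 37 C before compound or ATP addition.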
# [20] = molecular target: 5-hydroxytryptamine receptor 2A (Homo sapiens) (UniProt P28223); experiment: 5-hydroxytryptamine receptor 2A (HTR2A) small molecule antagonists, cell-based qHTS assay (AID 1963586); further: nearly all actives have a fitted effect of over 45% in size
# Outline: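 Antagonist-mode intracellular calcium assay: DOI (4 nM) added after 5 min compound pre-incubation at room temperature to dye-loaded HTR2A-CHO cells. Fluorescence followed for 3 min, sampled every second.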
smiles,measurement,setting,value
CCN(CC)CCNC(=O)c1cc(Br)c(N)cc1OC,Potency,[1],inactive
same,Potency,[2],inactive
same,Potency,[3],inactive
same,Potency,[4],inactive
same,Potency,[5],inactive
same,Potency,[6],inactive
same,Potency,[7],inactive
same,Potency,[8],inactive
same,Potency,[9],inactive
same,Potency,[10],inactive
same,Potency,[11],inactive
same,Potency,[12],inactive
same,Potency,[13],inactive
same,Potency,[14],inactive
same,Potency,[15],inactive
same,Potency,[16],inactive
same,Potency,[17],0.376 µM (active)
NCC(=O)O,"activity change, negative = cytotoxicity",[1],-4.41% [at 19 µM]
same,"activity, positive = activation",[2],-0.375% [at 19 µM]
same,activity change,[3],"1.37% [at 11.8 µM, active compounds read high]"
same,activation,[4],0.573% [at 13.5 µM]
same,activation,[5],1.19% [at 13.6 µM]
same,"activity change, negative = cytotoxicity",[6],-11.7% [at 13.5 µM]
same,"activity change, negative = cytotoxicity",[7],-0.16% [at 13.5 µM]
same,"activity change, negative = cytotoxicity",[8],-0.356% [at 13.5 µM]
same,activation,[9],0.144% [at 13.5 µM]
same,activation,[13],-1.05% [at 19 µM]
same,"activity change, negative = inhibition",[14],4.57% [at 18.9 µM]
same,"activity change, negative = inhibition",[15],-10.5% [at 19 µM]
same,activation,[16],4.26% [at 19 µM]
same,"activity change, negative = inhibition",[17],-7.27% [at 18.9 µM]
CCCCCCC/C=C/C=O,Potency,[1],inactive
same,Potency,[2],inactive
same,outcome,[18],inactive
same,outcome,[19],inactive
same,Potency,[4],inactive
same,Potency,[5],inactive
same,Potency,[6],inactive
same,Potency,[7],inactive
same,Potency,[8],inactive
same,Potency,[9],inactive
same,Potency,[20],inactive
same,Potency,[10],inactive
same,Potency,[11],inactive
same,Potency,[14],inactive
same,Potency,[15],inactive
same,Potency,[16],inactive
same,Potency,[17],inactive
CC(NC(CCc1ccccc1)C(=O)O)C(=O)N1C(=O)N(C)CC1C(=O)O (centres undefined),Potency,[1],inactive
same,Potency,[2],inactive
same,Potency,[3],inactive
same,outcome,[19],inactive
same,Potency,[4],inactive
same,Potency,[6],inactive
same,Potency,[7],inactive
same,Potency,[8],inactive
same,Potency,[20],inactive
same,Potency,[10],inactive
same,Potency,[12],inactive
same,Potency,[13],inactive
same,Potency,[14],inactive
same,Potency,[15],inactive
same,Potency,[16],inactive
same,Potency,[17],inactive
OCC(F)(F)F,Potency,[1],inactive
same,Potency,[2],inactive
same,Potency,[3],inactive
same,outcome,[19],inactive
same,Potency,[5],inactive
same,Potency,[6],38.3 µM (active)
same,Potency,[7],inactive
same,Potency,[8],inactive
same,Potency,[9],inactive
same,Potency,[20],inactive
same,Potency,[10],inactive
same,Potency,[12],inactive
same,Potency,[13],inactive
same,Potency,[14],inactive
same,Potency,[15],inactive
same,Potency,[16],inactive
same,Potency,[17],inactive
COCCO,Potency,[1],inactive
same,Potency,[2],inactive
same,Potency,[3],inactive
same,outcome,[19],inactive
same,Potency,[4],inactive
same,Potency,[5],inactive
same,Potency,[9],inactive
same,Potency,[20],inactive
same,Potency,[10],inactive
same,Potency,[11],inactive
same,Potency,[12],inactive
same,Potency,[13],inactive
same,Potency,[14],inactive
same,Potency,[15],inactive
same,Potency,[16],inactive
same,Potency,[17],inactive
O=C1c2ccccc2C(=O)C1(O)O,Potency,[1],inactive
same,Potency,[2],61.4 µM (active)
same,outcome,[18],inactive
same,outcome,[19],inactive
same,Potency,[4],inactive
same,Potency,[5],inactive
same,Potency,[6],36.5 µM (active)
same,Potency,[7],inactive
same,Potency,[8],inactive
same,Potency,[9],36.5 µM (active)
same,Potency,[20],inactive
same,Potency,[10],inactive
same,Potency,[11],inactive
same,Potency,[12],inactive
same,Potency,[15],inactive
same,Potency,[16],inactive
same,Potency,[17],inactive
